Bioassay records as filed in PubChem.
Cycloheximide cs: Cycloheximide Counterscreen for Small Molecule Inhibitors of Shiga Toxin; cell reporter, cycloheximide protein synthesis inhibition counterscreen; max response, %; actives 12% (n = 300,000); in the data active means max response mostly above about 13%, no sharp cut-off; inactive means mostly below about 14%; further: read at 38.3 µM for the half of the compounds with a filed dose
NS1 inh: qHTS Assay for Inhibitors of Influenza NS1 Protein Function; actives 0.4% (n = 270,000); Potency, µM (top dose mostly 46.1 µM); AID 2326, 2010; calls by dose curve; further: actives are rising curves; nearly all actives have a fitted effect of over 50% in size
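OD600 was taken as the measure of yeast growth restored by compound in an NS1-expressing S. cerevisiae strain. Cells had been washed out of glucose medium and diluted 1:100 into galactose -URA medium, pH 6.0.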
Giardia FBPA inh: qHTS Assay for Inhibitors of Fructose-1,6-bisphosphate Aldolase from Giardia Lamblia; purified Giardia FBPA; Potency, µM (highest dose often 59.6 µM), usual class: inhibitors; actives 0.71% (n = 290,000); AID 2451, 2010; further: nearly all actives have a fitted effect of over 55% in size
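40 nM FBPA preincubated 10 min at RT with compound (up to 57.5 uM final), then substrate plus GAPDH/TPI/NAD/arsenate coupling and diaphorase/resazurin added. Fluorescence read after 20 min at RT, 525/598 nm.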
Shiga toxin inh: A qHTS for Small Molecule Inhibitors of Shiga Toxin; inhibition, % at 38.7 µM; actives 9.2% (n = 290,000); Vero cells, Shiga toxin protein synthesis inhibition reporter; in the data active means inhibition mostly above about 28%, no sharp cut-off; inactive means mostly below about 43%
LmPK inh: qHTS Assay for Inhibitors of Leishmania Mexicana Pyruvate Kinase (LmPK). actives 0.37% (n = 290,000). purified LmPK, Kinase-Glo ATP luminescence, 1 h. Potency, µM (doses to about 57.5 µM), hits mostly inhibitors. Q27686
Target sequence (Q27686 whole entry, looked up): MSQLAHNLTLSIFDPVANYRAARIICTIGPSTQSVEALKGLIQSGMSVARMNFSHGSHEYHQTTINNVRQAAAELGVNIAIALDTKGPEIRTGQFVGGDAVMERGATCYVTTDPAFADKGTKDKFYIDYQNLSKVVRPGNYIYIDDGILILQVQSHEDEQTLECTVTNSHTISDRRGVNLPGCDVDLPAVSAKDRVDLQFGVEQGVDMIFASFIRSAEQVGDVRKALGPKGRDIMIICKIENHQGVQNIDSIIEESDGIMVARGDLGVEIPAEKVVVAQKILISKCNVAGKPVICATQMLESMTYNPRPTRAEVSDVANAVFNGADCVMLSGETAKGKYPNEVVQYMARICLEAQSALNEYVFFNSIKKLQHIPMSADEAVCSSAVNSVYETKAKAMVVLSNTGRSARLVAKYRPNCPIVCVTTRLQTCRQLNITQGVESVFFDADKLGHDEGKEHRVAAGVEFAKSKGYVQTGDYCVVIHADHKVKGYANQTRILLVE
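In 50 mM imidazole pH 7.2 with 7 mM MgCl2, LmPK (0.1 nM) turned over PEP (0.5 mM) and ADP (0.1 mM) for 1 h at room temperature. Luciferase read-out of ATP.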
Numbers stand for hits; [ ] = dose if it differs, or a comment. Compounds with a hit are over-represented: about 14% of the library has one in this group of screens. Unless noted, the call rests on the fitted dose curve; in most records, active means well fitted curve in the direction sought with a large enough effect; inconclusive means small, poorly fitted or top-dose-only effect, or another doubt; inactive means no such curve, though single readings can be large; an effect the other way counts as inactive or inconclusive.

For CSc1ccccc1C(=O)N1CCc2ccccc2C1 the results were Cycloheximide cs 16, Giardia FBPA inh inactive, Shiga toxin inh inactive and LmPK inh inactive.
`CC(=O)c1c(C)[nH]c(C(=O)NCCC2=CCCCC2)c1C` gave Cycloheximide cs 49, NS1 inh inactive, Giardia FBPA inh inactive, Shiga toxin inh 105 and LmPK inh inactive.
N#C/C(=C\c1coc2ccc(O)cc2c1=O)C(=O)Nc1nc2ccccc2s1 was read as Cycloheximide cs 32, NS1 inh inactive, Giardia FBPA inh inactive, Shiga toxin inh 86 and LmPK inh inactive.
For CCCCCCN(C(=O)CCCCCN1C(=O)NC(C2CCCCC2)C(C(=O)OCc2ccccc2)=C1C)C(C(=O)NCCCC)c1ccc(OCC(=O)OC)c(C(=O)OC)c1 (stereo unspecified) the results were Giardia FBPA inh inactive.
`CC(C)(C)c1ccc(-n2ncc3c2CCCC3NC(=O)c2cnccn2)cc1` (stereo unspecified) gave Cycloheximide cs 30, NS1 inh inactive, Giardia FBPA inh inactive, Shiga toxin inh 73 and LmPK inh inactive.
C=CCn1c(=N)c(S(=O)(=O)c2ccc(C)c(C)c2)cc2c(=O)n3ccccc3nc21 was read as Cycloheximide cs inactive, NS1 inh inactive, Giardia FBPA inh inactive, Shiga toxin inh inactive and LmPK inh inactive.
For O=C1OC2(c3ccccc31)c1cc(I)c(O)c(I)c1Oc1c2cc(I)c(O)c1I the results were Cycloheximide cs inactive, Giardia FBPA inh 15.8µM and Shiga toxin inh inactive.
`O=[N+]([O-])c1ccc(CNc2cccc(Cl)c2)s1` gave Cycloheximide cs inactive, NS1 inh inactive, Giardia FBPA inh inconclusive, Shiga toxin inh inactive and LmPK inh inactive.
`CC/C(=N\NC(=O)c1ccc(N(C)C)cc1)c1ccccc1` gave Cycloheximide cs inactive, NS1 inh inactive, Giardia FBPA inh inactive, Shiga toxin inh 33 and LmPK inh inactive.
`Cc1cc(=O)[nH]c(SCC(=O)N2CCCc3ccccc32)n1` gave Cycloheximide cs inactive, NS1 inh inactive, Giardia FBPA inh inactive, Shiga toxin inh inactive and LmPK inh inactive.
O=[N+]([O-])c1cc(Cl)ccc1Sc1cccc2cccnc12 was read as Cycloheximide cs inactive, NS1 inh inactive, Giardia FBPA inh inconclusive, Shiga toxin inh inactive and LmPK inh inactive.
CCOc1ccc(C(=O)CCN2CCCCCC2)cc1 was read as Cycloheximide cs inactive, NS1 inh inactive, Giardia FBPA inh inactive, Shiga toxin inh inactive and LmPK inh inactive.
For CC#CC(=O)N1CCC(C(=O)Nc2ccc(Oc3ccccc3)nc2)CC1 the results were Cycloheximide cs 34.4, NS1 inh inactive, Giardia FBPA inh inactive, Shiga toxin inh 86.8 and LmPK inh inactive.
`COc1ccc(NC(=O)c2ccc3c(c2)OCO3)cc1` gave Cycloheximide cs 33, NS1 inh inactive, Giardia FBPA inh inactive, Shiga toxin inh inactive and LmPK inh inactive.
`O=C(c1cc(F)c(F)cc1Cl)N1CCN(CCc2ccccc2)CC1` gave Cycloheximide cs inactive, NS1 inh inactive, Giardia FBPA inh inactive and LmPK inh inactive.
CSc1ccc(/C=C/C(=O)OCC(=O)N(C)CCC#N)cc1 was read as Cycloheximide cs 19.9, Giardia FBPA inh inactive, Shiga toxin inh 31.2 and LmPK inh inactive.
`N#CCCn1cc(C(CC(=O)c2ccccc2)C(=O)O)c2ccccc21` (stereo unspecified) gave Cycloheximide cs 30, NS1 inh inconclusive, Giardia FBPA inh inactive, Shiga toxin inh inactive and LmPK inh inactive.
Screening O=C(/C=C/c1ccccc1)OCCN1C(=O)c2ccccc2C1=O returned Cycloheximide cs inactive, NS1 inh inactive, Giardia FBPA inh inactive, Shiga toxin inh inactive and LmPK inh inactive.
Cc1ccc2c(c1)CC1(CN2C)C(=O)OC(C)(C)OC1=O was read as Cycloheximide cs inactive, NS1 inh inactive, Giardia FBPA inh inconclusive, Shiga toxin inh inactive and LmPK inh 16µM.
`CC[C@H](C)[C@H](NC(=O)[C@H](C)NC(=O)[C@H](Cc1cnc[nH]1)NC(=O)[C@@H]1CCCN1C(=O)CNC(=O)[C@H](CC(C)C)NC(=O)[C@H](CC(C)C)NC(=O)[C@H](Cc1ccc(O)cc1)NC(=O)CNC(=O)[C@H](C)NC(=O)[C@H](CO)NC(=O)[C@H](CC(N)=O)NC(=O)[C@H](CC(C)C)NC(=O)[C@@H](NC(=O)[C@H](Cc1c[nH]c2ccccc12)NC(=O)CN)[C@@H](C)O)C(=O)N[C@@H](CC(=O)O)C(=O)N[C@@H](CC(N)=O)C(=O)N[C@@H](Cc1cnc[nH]1)C(=O)N[C@@H](CCCNC(=N)N)C(=O)N[C@@H](CO)C(=O)N[C@@H](Cc1ccccc1)C(=O)N[C@@H](CO)C(=O)N[C@@H](CC(=O)O)C(=O)N[C@@H](CCCCN)C(=O)N[C@@H](Cc1cnc[nH]1)C(=O)NCC(=O)N[C@@H](CC(C)C)C(=O)N[C@H](C(N)=O)[C@@H](C)O` gave Cycloheximide cs inactive, Giardia FBPA inh inactive and Shiga toxin inh inactive.
Screening COc1ccc(Cn2c(-c3ccc(OC)c(O)c3)nc3ccccc32)cc1O returned Cycloheximide cs 26.8, NS1 inh inactive, Giardia FBPA inh inactive, Shiga toxin inh 75.2 and LmPK inh inactive.
`O=C(COc1ccccc1Cl)NCCc1ccc2c(c1)OCCO2` gave Cycloheximide cs 42.5, NS1 inh inactive, Giardia FBPA inh inactive, Shiga toxin inh 57.5 and LmPK inh inactive.
C=CCCn1c(Cl)c(C#N)sc1=O was read as Cycloheximide cs inactive, Giardia FBPA inh inactive and Shiga toxin inh inactive.
`CCOC(=O)c1cc2nc(-c3ccccc3)cc(C)n2n1` gave Cycloheximide cs inactive, NS1 inh inactive, Giardia FBPA inh inactive and LmPK inh inactive.
`CCOC(=O)c1ccc(NC(=S)N2CCSC2c2ccc(Br)cc2)cc1` (stereo unspecified) gave Cycloheximide cs 13, NS1 inh inactive, Giardia FBPA inh inactive, Shiga toxin inh inactive and LmPK inh inactive.
Screening NS(=O)(=O)OCCCCCc1ccccc1 returned Cycloheximide cs 14, NS1 inh inactive, Giardia FBPA inh inactive, Shiga toxin inh inactive and LmPK inh inactive.
Cc1ccc(NC2=C/C(=N\S(=O)(=O)c3cccs3)c3ccccc3C2=O)c(C)c1 was read as Cycloheximide cs 13, NS1 inh inactive, Giardia FBPA inh inconclusive, Shiga toxin inh inactive and LmPK inh inactive.
`Cc1ccc(Cl)cc1NC1=C/C(=N\S(=O)(=O)c2cccs2)c2ccccc2C1=O` gave Cycloheximide cs inactive, NS1 inh inactive, Giardia FBPA inh 0.28µM, Shiga toxin inh inactive and LmPK inh inconclusive.
For O=C(Nc1nnc(-c2ccc(F)cc2)o1)c1ccc(S(=O)(=O)N2CCOCC2)cc1 the results were Cycloheximide cs inactive, NS1 inh inactive, Shiga toxin inh inactive and LmPK inh inactive.
COc1c(O)cc2c(c1O)[C@@H]1O[C@H](CO)[C@@H](O)[C@H](O)[C@H]1OC2=O was read as Cycloheximide cs inactive, NS1 inh inactive, Giardia FBPA inh inactive, Shiga toxin inh inactive and LmPK inh inactive.
`COC(=O)N/N=C(\C)c1ccc(OC(F)F)cc1` gave Cycloheximide cs 35.1, Giardia FBPA inh inactive, Shiga toxin inh 79.7 and LmPK inh inactive.
Cc1cc(C(=O)CN2C(=O)NC3(CCCc4ccccc43)C2=O)c(C)n1Cc1ccccc1 (stereo unspecified) was read as Cycloheximide cs 25, NS1 inh inactive, Giardia FBPA inh inactive, Shiga toxin inh inactive and LmPK inh inactive.
COc1ccc2c(c1OC)C(=O)OC2Nc1ccccn1 (stereo unspecified) was read as Cycloheximide cs inactive, NS1 inh inactive, Giardia FBPA inh inactive, Shiga toxin inh inactive and LmPK inh inactive.
Screening Cc1occc1C(=O)N/N=C/C=C/c1ccccc1[N+](=O)[O-] returned Cycloheximide cs 42, Giardia FBPA inh inactive, Shiga toxin inh inactive and LmPK inh inactive.
For OC1CCN(c2c3c(nc4cc(-c5cccc(F)c5)nn24)CCCC3)CC1 the results were Cycloheximide cs 32.6, NS1 inh inactive, Giardia FBPA inh inactive, Shiga toxin inh inactive and LmPK inh inactive.
`Cc1noc(C)c1C(=O)N1CCC2(CCCN(c3ccccc3)C2)CC1` gave Giardia FBPA inh inactive.
For O=C(NCc1ccccc1)c1ccc2nc(N3CCOCC3)sc2c1 the results were Cycloheximide cs inactive, NS1 inh inactive, Giardia FBPA inh inactive, Shiga toxin inh inactive and LmPK inh inactive.
